Source: PubChem (Fisher Drug Discovery Resource Center)
mcGAS RapidFire: inhibitors of mouse cGAS. Q8C6L5. recombinant mouse cGAS, cGAMP by RapidFire MS. inhibition, % at 12.5 µM. hit rate 0.18% among 130,000;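 active = inhibition of cGAS enzyme activity at or above 60%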;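 note: enzyme stimulated by 45 bp dsDNA with ATP and GTP substrates; cGAMP share of summed cGAMP plus half ATP and half GTP signals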
Target sequence (Q8C6L5 whole entry, looked up): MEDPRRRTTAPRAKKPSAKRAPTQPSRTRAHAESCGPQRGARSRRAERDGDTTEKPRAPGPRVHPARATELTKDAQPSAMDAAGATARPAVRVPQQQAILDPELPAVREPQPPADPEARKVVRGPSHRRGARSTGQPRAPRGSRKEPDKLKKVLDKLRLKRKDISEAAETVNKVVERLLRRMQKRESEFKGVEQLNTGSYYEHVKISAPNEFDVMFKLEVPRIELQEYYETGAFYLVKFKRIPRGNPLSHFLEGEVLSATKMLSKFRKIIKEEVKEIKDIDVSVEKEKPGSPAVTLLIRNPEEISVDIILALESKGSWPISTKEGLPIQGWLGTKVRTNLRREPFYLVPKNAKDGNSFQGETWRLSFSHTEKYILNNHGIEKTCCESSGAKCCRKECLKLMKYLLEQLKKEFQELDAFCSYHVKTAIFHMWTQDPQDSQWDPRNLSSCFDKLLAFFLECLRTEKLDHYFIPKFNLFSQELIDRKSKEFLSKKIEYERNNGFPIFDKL
* = called active by the depositor; ! = not confirmed by another sample. Shown is part of a subset that was picked to be rich in hits.

SMILES	mcGAS RapidFire
Cc1cn2c(CC(=O)O)csc2n1	5.6
Cc1ccc(Cl)cc1N=Cc1nc(-c2ccc(Cl)cc2)oc1O	-19.4
OCc1csc(COc2ccc(Cl)cc2CNCCN2CCOCC2)n1	-6.2
COc1cc(/C=C/c2ccc(O)c(OC)c2)ccc1O	-10.2
CC(Nc1ncccn1)c1cc2ccccc2o1 (configuration not stated)	-4.2
CC(C)(C)/[N+]([O-])=C/c1ccc(S(=O)(=O)O)cc1S(=O)(=O)O	-6.0
O=c1[nH]c2c(-c3ccccc3)c(O)cn2c2c1sc1ccccc12	70.4*
C/C(=N\N1CCN(C)CC1)c1c(C(F)(F)F)[nH]n(-c2nc3ccccc3s2)c1=O	-2.3
O=C(Nc1cccc(-c2cc3ccccc3[nH]2)c1)C1CCCN(C2CCOCC2)C1 (configuration not stated)	-0.6
CC(C)NC(=O)c1cnc(N2CCN(CCc3ccccc3)C2=O)o1	-0.7
Cc1c(C(=O)NCc2ccc3c(c2)OCCO3)sc(=O)n1Cc1ccc(Cl)c(Cl)c1	-4.7
COC(=O)C1=C(C)NC(C)=C(C(=O)OCCN)C1c1ccccc1C(F)(F)F (configuration not stated)	-7.1
CC(=O)NCCSc1nnnn1-c1c(C)cccc1C	-5.2
O=C(Nc1nncs1)c1cnn(Cc2ccccc2Cl)c1	25.1
O=C(O)C1CSC(c2cc(Br)ccc2O)N1 (configuration not stated)	-2.5
Cc1ccccc1CN1C(=O)CON=C1c1ccc(N(C)C)cc1	2.8
Cc1ccc(/C=C(/Cl)c2nc3cc(Cl)ccc3c(=O)[nH]2)s1	0.1
COc1cc(/C=c2\sc3nc4cc(Br)cnc4n3c2=O)ccc1O	71.5*
CSCC(=O)NC(C)c1cnn(-c2ccccc2C)c1C (configuration not stated)	1.3
CCNC(=O)C1(C)CCN1CCC(=O)c1ccc(Br)cc1 (configuration not stated)	-3.8
CC(C)Oc1ccccc1C=C1C(=O)OC(c2ccccc2)OC1=O (configuration not stated)	-9.1
O=S(=O)(NN=Cc1cccs1)c1ccc(Br)cc1	-9.3
CCc1cc(CNS(=O)(=O)c2cc(F)c(F)c(F)c2)[nH]n1	-4.3
CC(C)(C)c1oc(C(N)=O)cc1CN1CCC(N2CCCC2=O)CC1	8.8
c1ccc2c(c1)ncn1nc(CN3CCCCC3)nc21	-4.9
SMILES	mcGAS RapidFire
CC(C)C(NC(=O)c1ccc(N2CC(=O)NC2=O)cc1)c1nccn1C (configuration not stated)	-6.7
O=C1OC(/C=C/c2cccc(Cl)c2Cl)=NC/1=C\c1ccc([N+](=O)[O-])cc1	70.9*
COc1ccc(OC)c(C=CC(=O)Nc2nc3ccc(S(C)(=O)=O)cc3s2)c1	-2.7
O=C(Nc1nnc(C2CC2)s1)c1cn(-c2ccc(Br)cc2)nn1	5.7
CC(C)(C)c1ncc(CNc2ccc(OCC(F)(F)F)nc2)s1	50.0
O=C(O)C12CC3CC(CC(C3)C1)C2	-3.1
Nc1c2ccccc2nc2ccccc12 (tested in a mixture with another compound)	41.1
COc1ccccc1Cn1c(C)c(C(=O)Nc2ccc(OC)c(OC)c2)sc1=O	-1.3
Oc1oc(-c2cccc3ccccc23)nc1C=Nc1cccc(F)c1	-5.8
C/C(=C1\C(=O)N(c2nc3ccccc3s2)N=C1C(F)(F)F)N1CCN(c2ccccc2)CC1	65.8*
CCOc1ccc(CN(CC)CC(=O)N2c3ccccc3NC(=O)CC2C)cc1OC (configuration not stated)	-10.8
CCN1CCC(N(C)C(=O)Nc2nccs2)CC1C (configuration not stated)	-6.6
CN(c1cnn(-c2ccc(C(F)(F)F)cn2)c(=O)c1Cl)C1CCc2ccccc21 (configuration not stated)	-11.9
O=C1OC(c2ccccc2)OC(=O)C1=C/C=C/c1ccccc1 (configuration not stated)	88.0*
Cc1noc(C)c1CN1CCN2C=C(C(=O)Nc3cccc(Cc4ccccc4)c3)OC2=NC1=O	-5.7
CCOC(=O)c1[nH]nc2c1CC/C2=C\c1ccccc1	1.0
CN1C(=O)CC(C(=O)Nc2ccccc2)SC1=Nc1ccc(Cl)c(C(F)(F)F)c1 (configuration not stated)	-6.6
Cc1noc(C)c1C1CCCN1Cc1ccc(C#CC(C)(C)O)s1 (configuration not stated)	-45.5
CCC1CCC/C1=N/NC(=O)C(O)(c1ccccc1)c1ccccc1 (configuration not stated)	-4.4
O=C(c1cnc2cc3c(cc2c1)OCCO3)c1cc(F)ccc1O	-7.7
CCn1nc(C(C)C)cc1C(=O)N1C[C@H](O)C[C@H]1C(=O)OC	-24.5
Cc1ccc(C(=O)c2nc3c(n2O)CCCCC3)cc1	89.7*
CCNC(=O)C1(C)CCCN(CC(=O)c2ccc(Br)cc2)C1 (configuration not stated)	-2.1
O=C(CN1CCOc2ccccc2C1)NCCS(=O)(=O)N1CCCC1	71.0*
Cn1c(=O)c2c(nc3n2CC(c2ccc(F)cc2)=NN3Cc2ccc(Br)cc2)n(C)c1=O	12.8
SMILES	mcGAS RapidFire
Clc1cc2c(cc1CN1CCN(c3nccc(Nc4ccc5ncsc5c4)n3)CC1)OCO2	-0.8
O=C(CCN1C(=O)CSc2ccccc21)NCc1ccccc1Cl	-2.9
O=C(CCc1ccc2c(c1)OCCO2)NCc1ccccc1F	-1.9
CC1Sc2ccc(-c3ccco3)cc2N(Cc2ccccc2Cl)C1=O (configuration not stated)	69.4*
COC(=O)c1ccc(Cn2nc(C3CC3)c3cnn(-c4ccccc4C)c3c2=O)cc1	-8.9
COc1cc(-c2ccc(NN=C3C=Cc4c(S(=O)(=O)O)cc(S(=O)(=O)O)c(N)c4C3=O)c(OC)c2)ccc1NN=C1C=Cc2c(S(=O)(=O)O)cc(S(=O)(=O)O)c(N)c2C1=O	97.8*
Cc1cccc(N=Cc2nc(-c3cccc4ccccc34)oc2O)c1	88.0*
CC(C)c1ccc(C2c3cc4c(cc3OC(=N)C2C#N)OCO4)cc1 (configuration not stated)	-19.2
SCc1nc2c3ccccc3ncn2n1	95.3*
Cc1nc(-n2nc(C3CC3)cc2NC(=O)c2cc(=O)c3ccccc3o2)[nH]c(=O)c1C	-2.4
Cc1cccc(C(=O)N2CCCC(CO)(Cc3ccccc3C)C2)n1 (configuration not stated)	-8.7
O=C(c1cccc2ccccc12)c1nc2c(n1O)CCCC2	-5.2
Cc1ccccc1CN1C(=O)C(C)Sc2ccc(-c3ccco3)cc21 (configuration not stated)	45.9
COc1ccc(Br)cc1C1=N/C(=C\C=C\c2ccccc2)C(=O)O1	-2.8
O=C1OC(/C=C/c2cccc(Cl)c2Cl)=NC/1=C/c1ccccc1[N+](=O)[O-]	-14.0
O=C(c1ccccn1)N1CCN(Cc2ccccc2)CC1	-4.5
COc1ccnc(Cn2nc(C3CCNCC3)n(-c3ccccc3)c2=O)c1	4.8
CCNC(=O)C1CCN(c2ccccc2Oc2ccccc2)C1=O (configuration not stated)	-1.4
CCOC(=O)CCC(=O)OC1C(OC2C(C)C(OC3CC(C)(OC)C(O)C(C)O3)C(C)C(=O)OC(CC)C(C)(O)C(O)C(C)C(=O)C(C)CC2(C)O)OC(C)CC1N(C)C (configuration not stated)	98.6*
O=C(Cn1nc2n(c1=O)CCCCC2)Nc1cccc(C(F)(F)F)c1	-10.4
O=c1cc(-c2cc(O)c(O)c(O)c2)oc2cc(O)cc(O)c12	3.4
N#Cc1ccc(/C=C2\CS(=O)(=O)c3c(F)cccc3C2=O)cc1	63.1*
CSc1ccc(C2NC(C(=O)O)CS2)cc1 (configuration not stated)	-3.8
CCn1c(C2CCCNC2)nn(Cc2cc(OC)ccn2)c1=O (configuration not stated)	60.9*!
